Shown are actives, neighbours in structure and some others; about 6% of the full set was active somewhere.
D3 ag: agonists of human D3 dopamine receptor. max activation, %. AID 652048. P35462. D3R DiscoveRx beta-arrestin cells, luminescence, 90 min. 410,000 tested, 0.58% active; in the data active means max activation above about 30%
Target sequence (P35462 whole entry, looked up): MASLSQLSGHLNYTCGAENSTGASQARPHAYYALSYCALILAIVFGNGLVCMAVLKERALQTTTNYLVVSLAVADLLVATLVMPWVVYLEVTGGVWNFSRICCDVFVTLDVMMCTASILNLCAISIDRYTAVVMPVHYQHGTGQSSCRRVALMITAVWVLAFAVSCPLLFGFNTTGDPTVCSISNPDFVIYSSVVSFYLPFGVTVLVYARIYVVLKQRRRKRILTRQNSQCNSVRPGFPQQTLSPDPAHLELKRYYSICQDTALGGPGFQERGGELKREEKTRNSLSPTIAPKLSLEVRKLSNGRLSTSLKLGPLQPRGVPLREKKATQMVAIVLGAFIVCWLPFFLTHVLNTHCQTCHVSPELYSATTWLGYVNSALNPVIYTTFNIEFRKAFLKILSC
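Agonist mode: compounds and dopamine controls were applied to plated cells for 90 min at 37 degrees C after an overnight attachment at 1500 cells/well. Luminescent read-out followed 30 - 60 minutes at room temperature with DiscoveRx detection reagent.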
D1 potentiator: enhances dopamine response at the human D1 receptor. P21728. potentiation, % at 10 µM. HEK293 TREx D1 cells, calcium flux, dopamine EC20 potentiation. AID 504651. 360,000 tested, 0.036% active; in the data active means potentiation above about 30%
D1 ag: human D1 receptor agonism. HEK293 T-REx D1 cells, calcium flux, agonist mode. activation, % at 2 µM. 360,000 tested, 1% active. AID 504660; in the data active means activation above about 30%
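Tetracycline-induced HEK293 TREx D1 cells, force-coupled to calcium signalling, were dye-loaded with a no-wash calcium kit. Compound was pin-added after a 10 s baseline. Fluorescence was read kinetically at 1 cycle/s for 180 s, with calcium rises flagged as agonism.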
D3 antag: antagonists of human D3 dopamine receptor | max response, negative = inhibition, % | D3R cells, DiscoveRx beta-arrestin luminescence, antagonist mode; hits give low values | P35462 | 360,000 tested, 2.5% active; in the data active means max response below about -50%; inconclusive means no clear call, values can overlap the other calls
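Cells expressing the human receptor were seeded at 1500 cells/well, incubated overnight at 37 degrees C in 5% CO2, then exposed to library compounds with dopamine controls for 90 minutes at 37 degrees C before luminescent detection.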
D1 antagonist: antagonists of human D1 dopamine receptor. P21728. 360,000 tested, 3.2% active. activity change, negative = inhibition, % at 10 µM. HEK293 TREx D1 cells, calcium flux, dopamine EC80; hits give low values; in the data active means activity change below about -30%
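Compound effects on dopamine-evoked calcium signalling were measured in tetracycline-induced HEK293 Trex D1 cells. Dopamine at EC80 followed a 180 s compound pre-read, and fluorescence was tracked kinetically for 180 s more.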
Each line names hits and unclear results; the compound was inactive in the other large screens; ! = a repeat was not active.

CCC(=O)Nc1nnc(S(=O)(=O)N2CCc3ccccc32)s1	none
Cc1ccc2cc3cc(C(=O)N4CCN(c5ccc(Cl)cc5)CC4)oc3nc2c1	none (no result: D3 antag)
CCOC(=O)/C(=C/C=C1\Sc2cc(C)c(C)cc2N1CC)C(C)=O	D1 ag 349
O=C1NC[C@H](CCCCN2CCN(Cc3ccccc3)C(=O)C2=O)N(CCC2CCCCC2)C1=O	D3 ag 33 (no result: D1 potentiator, D1 ag, D1 antagonist)
Clc1cccc(-n2ncc3c(NCCCn4ccnc4)ncnc32)c1	D1 antagonist -40.5 (no result: D3 antag)
Nc1ccc(O)c2c1C(=O)c1ccccc1C2=O	none
O=C(COc1ccc(Br)cc1)N1CCCCCC1	D3 antag -58.7
O=S(=O)(c1ccc(-c2ccccc2)cc1)N1CCCCC1	D1 antagonist -35.5
O=C(NC1CCN(Cc2ccccc2)CC1)c1cccc(NS(=O)(=O)c2ccc(Br)cc2)c1	D3 antag -109 (no result: D1 potentiator, D1 ag, D1 antagonist)
Cc1ccc(N=C2NC(=O)/C(=C/c3cccn3C)S2)cc1	none
Cc1cc(/C=C(\C#N)C(=O)NCc2cccs2)c(C)n1-c1ccc([N+](=O)[O-])cc1	D1 antagonist -56
CCOC(=O)NC(NC(=S)Nc1ccc(OCC)cc1)C(Cl)(Cl)Cl (configuration not stated)	none
CC1CCN(C(=O)CSc2nc3ccccc3nc2Cc2ccccc2)CC1	none (no result: D3 antag)
CC1CCCCN1C(=S)Nc1ccc2nc3n(c(=O)c2c1)CCCCC3 (configuration not stated)	none
COc1ccccc1-c1c(C)nn2c(N3CCC(C)CC3)cc(C)nc12	none
CCc1ccc(Nc2ccc(C(N)=O)cc2[N+](=O)[O-])cc1	D1 antagonist -40
Cc1ccc(CN(Cc2cccn2-c2nnc(N3CCCC3=O)s2)C(=O)Nc2ccccc2Cl)cc1	D1 antagonist -69 (no result: D3 antag)
Cc1onc(-c2c(F)cccc2Cl)c1C(O)c1ccc(F)cc1 (configuration not stated)	none
COc1cc(CNCc2ccncc2)cc(Br)c1OCc1ccccc1F	D1 antagonist -30.9
Cc1ccc(Cn2c(SCC(=O)NCc3ccccc3Cl)nc3ccsc3c2=O)cc1	none (no result: D3 antag)
CC(=O)c1ccc(-c2nc3ccccc3n2C)o1	none
COc1ccc(NC(=O)CO/N=C2/CCCc3nonc32)c(OC)c1	D1 antagonist -32
Cc1cc(-c2nn(-c3ccccc3F)cc2CN2CCCC(O)C2)c(C)s1 (configuration not stated)	none
N#Cc1nc(-c2cccs2)oc1N1CCN(Cc2ccccc2)CC1	D3 antag -75
Cc1cc(Cl)c(OCCOCCN2CCCC(C)C2)c(Br)c1 (configuration not stated)	D3 antag inconclusive
Oc1c(C(Nc2cccc(C(F)(F)F)c2)c2ccncc2)ccc2cccnc12 (configuration not stated)	D3 antag -53.6
COc1ccc(NC(=O)CSc2ncnc3c2nnn3-c2ccc(F)cc2)c(OC)c1	D1 antagonist -34
Fc1ccccc1Cc1noc(CN2CCN(C/C=C/c3ccccc3)CC2)n1	D3 antag inconclusive, D1 antagonist -53
O=[N+]([O-])c1c(NCCO)cc(N2CCCCCC2)c2nonc12	D1 antagonist -43.2
CCn1cc(C2N3CC4(C)CN2CC(C)(C3)C4=O)c2ccccc21 (configuration not stated)	D1 antagonist -76 (no result: D1 potentiator)
COc1cccc(C=NNC(=O)CCCC(=O)NN=Cc2cccc(OC)c2)c1	none (no result: D1 potentiator, D1 ag, D1 antagonist)
CCOC(=O)N1CCC(NC(=O)c2ccc3c(c2)N(Cc2cc(C)ccc2C)C(=O)c2ccccc2S3(=O)=O)CC1	none (no result: D3 antag)
O=C(Cc1ccccc1)Nc1nnc2n1CCS2	none (no result: D3 antag)
CC(=O)c1ccc(S(=O)(=O)N2CCN(C(=O)c3ccc(-n4cncn4)c([N+](=O)[O-])c3)CC2)cc1	D1 antagonist -50
Cc1c(C(=O)N(Cc2ccccc2F)C2CCS(=O)(=O)C2)oc2ccccc12 (configuration not stated)	none (no result: D3 antag)
CSc1nc2cc(S(=O)(=O)N3CCCCC3)ccc2s1	D1 antagonist -30.9
O=[N+]([O-])c1cc(Cl)cc(/C=N/Nc2nc3ccccc3s2)c1O	D3 antag -60, D1 antagonist -50
O=C(Nc1cccc([N+](=O)[O-])c1)c1cnccn1	D1 antagonist -59
CCc1nc2c(OCc3ccc(F)cc3)cccn2c1N(C)C(=O)c1ccco1	none (no result: D1 potentiator, D1 ag, D1 antagonist)
COc1ccc(CNC(=O)c2ccc(CNS(=O)(=O)c3ccc(OC)cc3)cc2)cc1	none (no result: D3 antag)
Cc1ccc(NC(=O)NCc2c(-n3cccc3)sc3c2CCCC3)c(Cl)c1	none (no result: D3 antag)
COC(=O)CSc1nc2sc3c(c2c(=O)n1Cc1ccccc1)CCC(C(C)(C)C)C3 (configuration not stated)	none (no result: D3 antag)
CCc1nc2ccc(C(=O)Nc3cccc(OC)c3)cn2c1N(CC)CCN(C)C	none (no result: D1 potentiator, D1 ag, D1 antagonist)
CC(=O)OCC(=O)Nc1ccc(C(C)=O)cc1	none
COc1cc(-c2nc3cnccn3c2Nc2ccc(C(C)C)cc2)ccc1O	D1 ag 34!
O=C(CCCOc1ccccc1)N1CCN(S(=O)(=O)c2ccccc2)CC1	none
CCc1ccc(C2C(C#N)=C(N)SC(N)=C2C#N)cc1	D1 ag 30.1
CC(=O)Nc1ccc(-n2c(=O)c3ccccc3c3ccccc3c2=O)cc1	D3 antag -88.2
CC(C)(C)c1ccc(-c2nc(S(=O)(=O)c3ccccc3)c(N3CCOCC3)o2)cc1	none (no result: D3 antag)
COc1ccc(NC(=O)COC(=O)CN2C(=O)c3ccccc3C2=O)cc1	D3 antag -54
CC(=O)c1cccc(NC(=O)NNC(=O)CCC(=O)Nc2ccc(C)c(C)c2)c1	none
C#CCOCC1CN(C)C(=O)O1 (configuration not stated)	none (no result: D1 potentiator, D1 ag, D1 antagonist)
N#CN1CCC(NC(=O)c2ccc(C(F)(F)F)cc2)CC1	none (no result: D3 ag, D3 antag)
COC(=O)c1ccc(OC(=O)CN2C(=O)c3ccccc3C2=O)cc1	D1 antagonist -34
O=C(c1ccco1)N(Cc1ccc([N+](=O)[O-])cc1)c1ccc(Br)cc1	none
CCOC(=O)NC1c2ccccc2Oc2ccccc21	D1 antagonist -33
Cc1csc(Nc2nc(N)c(C(=O)Nc3cc(Cl)ccc3F)o2)n1	none
COc1ccc(CNCC(O)COc2ccc3[nH]c(=O)ccc3c2)cc1OC (configuration not stated)	none (no result: D1 potentiator, D1 ag, D3 antag, D1 antagonist)
CCSc1nnc(-c2ccc(S(=O)(=O)NCc3cccs3)cc2)o1	D3 antag -66
CC1(c2ccc(OC(F)F)cc2)NC(=O)N(CC(=O)N2CCN(C(=O)c3ccco3)CC2)C1=O (configuration not stated)	D1 antagonist -30
CCOC(=O)C1CCN(Cc2cnc(Oc3ccc(OC)cc3)s2)CC1	D3 antag -55.3
Cc1cc(F)ccc1-c1cc(C(=O)N2CCN(c3ccncc3)CC2)[nH]n1	none (no result: D1 potentiator, D1 ag, D1 antagonist)
c1ccc(CN2CCN(c3nc4ccccc4n4cnnc34)CC2)cc1	D3 antag -134.9
